Screening data as filed in PubChem.
sPLA2-III inh: human group III sPLA2 inhibitors, primary screen, biochemical, QFRET, BODIPY PC-A2 liposome substrate; 370,000 compounds, 0.56% hits; Group 3 secretory phospholipase A2 (Homo sapiens), Q9NZ20; inhibition, % at 12.2 µM; QFRET BODIPY PC-A2 liposome hydrolysis, fluorescence;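 active = inhibition above mean plus 3 SD of compounds lying within the high and low control bounds, cut at about 19% in these data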;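 also: 0% = median of test compound wells and 100% = no enzyme DMSO wells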
Cardio protect: cardioprotection against H2O2-induced cell death, primary screen, uHTS, H9c2 cells, ATPLite luminescence. H9c2 cardiomyocytes, H2O2 injury protection, 2 h. protection from H2O2 cell death, % at 20 µM. 360,000 compounds, 0.63% hits. AID 588492, 2011;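 active = compounds giving at least 50% protection of heart cells from peroxide-induced death in the single-dose screen, raw or plate-pattern-corrected value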;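 also: 0% = DMSO wells with peroxide and 100% = DMSO wells without peroxide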
Myeloid diff MLP: induction of myeloid progenitor differentiation, primary screen, cell-based, flow cytometry, MLPCN library. AID 624256, 2012. ER-HoxA9 myeloid progenitors, lysozyme-GFP differentiation. 360,000 compounds, 1% hits. calls only at 10 µM;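 active = normalized GFP-positive differentiation at or above the plate's own cutoff, the solvent-only control mean plus 3 SD; inconclusive = no clear call, values can overlap the other calls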;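 also: cells exposed to compound for four days before flow analysis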
Rtt109 HAT inh: inhibitors of C. albicans Rtt109/Vps75 HAT, primary screen, biochemical, ThioGlo CoA-SH fluorescence, plate reader | purified Rtt109/Vps75, 4 h | AID 540336, 2011 | 330,000 compounds, 0.16% hits | inhibition, % at 34.9 µM;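 active = inhibition of at least 50% in every replicate; inconclusive = best replicate reaches 50% inhibition but some replicates fall short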
DAGLB inh: DAGLB lipase inhibitors, primary screen, biochemical, fluorescence, HTS | Diacylglycerol lipase-beta (Homo sapiens), Q8NCG7 | HEK293T DAGLB membrane lysate, EnzChek fluorogenic substrate | inhibition, % at 5.17 µM | 340,000 compounds, 0.059% hits | AID 504411, 2011; in the data active = inhibition above about 34%;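 also: 0% = enzyme with vehicle and 100% = wells lacking enzyme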
Target sequence (Q8NCG7 whole entry, looked up): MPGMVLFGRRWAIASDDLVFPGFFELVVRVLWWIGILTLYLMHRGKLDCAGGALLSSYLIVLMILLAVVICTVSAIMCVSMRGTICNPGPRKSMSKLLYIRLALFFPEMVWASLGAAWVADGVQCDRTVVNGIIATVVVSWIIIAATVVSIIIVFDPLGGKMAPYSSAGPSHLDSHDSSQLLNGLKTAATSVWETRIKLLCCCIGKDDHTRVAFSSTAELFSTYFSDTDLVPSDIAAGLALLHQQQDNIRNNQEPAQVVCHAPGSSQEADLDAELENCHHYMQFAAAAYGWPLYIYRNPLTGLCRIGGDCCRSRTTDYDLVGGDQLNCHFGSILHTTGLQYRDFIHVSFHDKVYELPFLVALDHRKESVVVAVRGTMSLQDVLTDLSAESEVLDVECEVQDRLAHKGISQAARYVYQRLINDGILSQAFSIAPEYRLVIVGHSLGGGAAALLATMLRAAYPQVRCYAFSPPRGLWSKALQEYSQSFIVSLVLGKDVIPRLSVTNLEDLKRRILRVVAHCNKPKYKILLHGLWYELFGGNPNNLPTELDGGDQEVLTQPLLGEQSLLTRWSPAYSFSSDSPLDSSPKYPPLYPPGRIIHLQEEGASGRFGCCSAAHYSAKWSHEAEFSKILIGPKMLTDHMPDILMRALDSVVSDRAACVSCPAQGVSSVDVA
ABHD5 PLIN5 PPI: ABHD5-PLIN5 interaction inhibitors, primary screen, cell lysate, split luciferase complementation, luminescence | 360,000 compounds, 0.78% hits | AID 602281, 2012 | Perilipin-5 (Homo sapiens) + 1-acylglycerol-3-phosphate O-acyltransferase ABHD5 (Homo … | Split G. princeps luciferase complementation, 4 h | inhibition, % at 4 µM;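 active = inhibition above the mean inhibition across every tested compound plus 3 SD, cut at about 22% in these data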;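 also: 0% = DMSO only wells and the 100% control is not disclosed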
ABHD5-PLIN5 conf: ABHD5-PLIN5 interaction inhibitors, confirmation, biochemical, luminescence; shares compounds with ABHD5 PLIN5 PPI; inhibition, % at 4 µM; 2,200 compounds, 67% hits; AID 651612, 2012; in the data active = inhibition above about 23%;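 also: 0% = DMSO vehicle wells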
HNF4 counter: HNF4 dimerization inhibitors, counter-screen for ABHD5-PLIN5 interaction inhibitor project, biochemical, split-luciferase complementation, luminescence. shares compounds with ABHD5 PLIN5 PPI. 2,200 compounds, 77% hits. inhibition, % at 4 µM;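 active = mean inhibition across replicate wells exceeding the computed hit threshold, cut at about 13% in these data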;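 also: light from luciferase halves that rejoin when HNF4 fusion proteins dimerize; 0% = DMSO only wells and the 100% control is not given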
Numbers without * were called inactive; i = inactive; ? = inconclusive; nt = no result given. A selection: hits, their analogues and other compounds. The true share with any hit is near 2.9%.

SMILES | sPLA2-III inh | Cardio protect | Myeloid diff MLP | Rtt109 HAT inh | DAGLB inh | ABHD5 PLIN5 PPI | ABHD5-PLIN5 conf | HNF4 counter
Cc1ccc(/C(C#N)=C\c2ccc(N3CCOCC3)o2)cc1 | -10.0 | -11.2 | i | -12.5 | -1.8 | 87.9* | 62.2* | 105.5*
O=C(Nc1nncs1)C12CC3CC(CC(Cl)(C3)C1)C2 | -5.8 | 0.3 | i | 1.0 | 1.9 | -1.2 | nt | nt
Clc1ccc(CN2CCc3c([nH]c4ccccc34)C2)cc1Cl | 7.2 | -10.9 | i | -3.3 | -17.6 | 12.9 | nt | nt
O=C(N1CCCCC1)C1(S(=O)(=O)c2ccccc2)CC=CC1 | 4.5 | -1.3 | i | 1.0 | 0.8 | 32.8* | 2.0 | 0.3
Oc1cc(Nc2ccccc2)cc2cccnc12 | 9.0 | -3.0 | i | -1.3 | 4.8 | -5.4 | nt | nt
CC(=O)C1=C(C)NC(C)=C(C(C)=O)C1c1ccc(-c2ccccc2Cl)o1 | 2.1 | -1.2 | i | 6.8 | 3.2 | 51.8* | 14.0 | 38.4*
COc1ccc(C(=O)/C=C2/C(=O)Nc3ccccc32)cc1 | 6.7 | -12.3 | i | -2.6 | 2.3 | 35.8* | 72.4* | 84.6*
COCCNC(=O)/C(C#N)=C/c1cccc(/C=C(\C#N)C(=O)NCCOC)c1 | -2.6 | -2.4 | i | -2.3 | 1.2 | 48.0* | 97.6* | 70.6*
COc1cc(C)ccc1OCCOCCOc1ccc([N+](=O)[O-])cc1 | -4.1 | 1.6 | i | -0.7 | -7.6 | -5.2 | nt | nt
C=C1C(=O)O[C@H]2C[C@H]1[C@@H](OC(C)=O)C/C(C)=C/CC/C(C)=C\CC[C@]2(C)O | -1.6 | -36.3 | ? | -0.5 | 4.8 | 70.5* | 87.7* | 63.7*
CCCCn1c(N)c(N(CC)C(=O)CCc2ccccc2)c(=O)[nH]c1=O | -0.8 | 16.2 | i | -1.6 | 2.5 | 1.6 | nt | nt
CCOc1ccccc1/C=N/NC(=O)CNC(=O)c1ccc(S(=O)(=O)N2CCOCC2)cc1 | 17.1 | -0.8 | i | 9.3 | -2.1 | 3.0 | nt | nt
Cc1[nH]c(=O)[nH]c(=O)c1S(=O)(=O)N1CCCCC1 | 0.5 | -0.4 | i | -2.3 | 0.1 | 29.2* | -2.2 | 15.8*
Cc1ccc(OCCC(=O)N2CCN(c3ccc(O)cc3)CC2)cc1 | 5.2 | -4.6 | i | 21.9 | -2.0 | 0.1 | nt | nt
O=S1(=O)CC2SC(=S)N(c3ccccc3)C2C1 (stereo unspecified) | 2.8 | 1.4 | i | nt | nt | -1.0 | nt | nt
O=C(Cc1cccc([N+](=O)[O-])c1)Nc1ccc(C(=O)N2CCCCC2)cc1 | -5.5 | 0.5 | i | -0.6 | -1.6 | 25.5* | 4.8 | 3.7
CC1=NOC(=O)/C1=C/c1ccc(-c2ccc(Cl)cc2)o1 | nt | -18.5 | nt | -6.5 | 28.0 | 33.1* | 99.2* | 107.4*
Cc1ccc(C(C)C)cc1OCC(=O)N1CCN(C(=O)c2ccco2)CC1 | -2.7 | -1.7 | i | 4.8 | 6.9 | 23.6* | 2.6 | -1.9
CC(=O)Nc1ccc(NC(=O)C2CC(=O)N(Cc3ccccc3)C2)cc1 (stereo unspecified) | -1.6 | 10.1 | i | 7.7 | -1.0 | 1.4 | nt | nt
Cc1ccc(S(=O)(=O)N2C[C@H]3n4c(=O)ccc(=O)n4C[C@H](OC(=O)Nc4cccs4)[C@@]3(O)C2)cc1 | -7.3 | -6.9 | i | nt | 2.8 | 35.3* | 57.5* | 33.8*
